The results in this text go back to PubChem BioAssay (NCI).

Values joined by “and” are separate entries in the source; they are usually repeats but may differ in a detail not shown here. Identical values can stand only once. About 83,000 compounds went through this panel and 20% of them were active in at least one assay; those are over-represented in the sample as a whole.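 Cell lines were cultured in 96-well plates, exposed to a single compound concentration, and assessed for percent growth 48 hours later.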 Active and inactive are the calls of the source. Rule for the calls: active = growth percent below 10; inactive = the rest.

Common to all, as to test: NCI-60 one-dose screen, 48 h (100 = growth as untreated, 0 = no growth, -100 = all killed)
What all share (conditions): 10 µM unless noted

Assay [1] relates to SR leukemia.
In assay [2] the test system is RPMI-8226 leukemia.
The subject of assay [3] is OVCAR-8 ovarian.
Assay [4] has as its system OVCAR-5 ovarian.
Assay [5] has as its system OVCAR-4 ovarian.
Assay [6] relates to SK-OV-3 ovarian.
The subject of assay [7] is IGROV1 ovarian.
Assay [8] concerns OVCAR-3 ovarian.
In assay [9] the test system is HS 578T breast.
In assay [10] the test system is NCI/ADR-RES ovarian.

Take `Cc1c(O)nc(N)[nH]c1=O`: the growth in assay [1] was 125% (inactive); in [2] it was 100% (inactive); in [3], 101% (inactive); in [4], 106% (inactive); in assay [5], 118% (inactive); in assay [6] it was 112% (inactive). Also, the growth was 118% (inactive) in assay [7], 121% (inactive) in assay [8], 101% (inactive) in assay [9] and 102% (inactive) in assay [10].

`CC(=O)Oc1cc(C(C)C)c(OCCN(C)C)cc1C`: the growth in assay [1] is 107% (inactive); in assay [2], 123% (inactive) and 105% (inactive); in assay [3], -70.9% (active) and 99% (inactive); in assay [4], 92.7% (inactive); in assay [5], 111% (inactive) and 114% (inactive); in assay [6] it was 115% (inactive) and 101% (inactive). Also, the growth in assay [7] was 110% (inactive) and 112% (inactive); in assay [8], 125% (inactive) and 119% (inactive); in [9] it was 99.2% (inactive) and 97.7% (inactive); in [10], 99.5% (inactive) and 111% (inactive).

Turning to `Cc1nc2c(=O)[nH]c(=S)[nH]c2[nH]c1=O`, the growth was 112% (inactive) in [1]; 104% (inactive) and 105% (inactive) in assay [2]; 103% (inactive) in assay [3]; 109% (inactive) and 102% (inactive) in [4]; 113% (inactive) in assay [5]; 112% (inactive) and 107% (inactive) in assay [6]. For the same molecule, the growth was 107% (inactive) and 113% (inactive) in assay [7]; 118% (inactive) and 111% (inactive) in assay [8]; 102% (inactive) in assay [9]; 106% (inactive) and 103% (inactive) in assay [10].

As for `COc1ccc(CCl)c(C)c1OC`, the growth is 105% (inactive) in assay [1]; 106% (inactive) in assay [2]; 99.3% (inactive) in [3]; 100% (inactive) in assay [4]; 109% (inactive) in [5]; 110% (inactive) in assay [6]. For the same molecule, the growth in [7] was 104% (inactive); in [8], 105% (inactive); in assay [9], 105% (inactive); in assay [10], 105% (inactive).

Turning to `CN(C)c1ccc(C(=N)c2ccc(N(C)C)cc2)cc1`, the growth in [1] was 19.9% (inactive) and 10.4% (inactive); in assay [2], 30.6% (inactive) and 25.1% (inactive); in assay [3] it was 31.5% (inactive) and 31.2% (inactive); in assay [4], 68.1% (inactive) and 65.4% (inactive); in assay [5] it was 57.8% (inactive) and 34.9% (inactive); in assay [6] it was 31.1% (inactive) and 31.6% (inactive). Besides, the growth in assay [7] was 35.2% (inactive) and 46% (inactive); in [8], -9.34% (active) and 2.49% (active); in [9] it was 16% (inactive) and 40.5% (inactive); in assay [10] it was 0.0366% (active) and 2.94% (active).

In the case of `CCC(C)NC(=O)c1ccccc1C` (stereo not given), the growth in [1] was 111% (inactive); in assay [2], 105% (inactive); in assay [3], 102% (inactive); in assay [4] it was 79.6% (inactive); in [5], 109% (inactive); in assay [6], 97.5% (inactive). The growth in assay [7] was 94.1% (inactive); in assay [8], 110% (inactive); in [9] it was 96.8% (inactive); in assay [10], 92.7% (inactive).

For the molecule `O=C1c2cccnc2-c2ncccc21`, the growth in [1] is 120% [100 µM] (inactive); in assay [2] it was 99.8% [100 µM] (inactive); in assay [3], 106% [100 µM] (inactive); in assay [4], 122% [100 µM] (inactive); in assay [5], 109% [100 µM] (inactive); in assay [6], 107% [100 µM] (inactive). The growth in assay [7] is 113% [100 µM] (inactive); in assay [8] it was 110% [100 µM] (inactive); in assay [9], 89.5% [100 µM] (inactive); in [10], 102% [100 µM] (inactive).

With `O=C1CCC(=O)N1CC1CC2CCC1C2` (stereo not given), the growth is 84.7% (inactive) and 78.9% (inactive) in assay [1]; 71.3% (inactive) and 114% (inactive) in [2]; 98.8% (inactive) and 96.1% (inactive) in assay [3]; 93.8% (inactive) and 90.8% (inactive) in [4]; 91.1% (inactive) and 97.4% (inactive) in assay [5]; -56.3% (active) and 84% (inactive) in assay [6]. The growth in assay [7] is 105% (inactive) and 107% (inactive); in [8] it was 106% (inactive) and 101% (inactive); in assay [9], 115% (inactive) and 102% (inactive); in assay [10], 110% (inactive) and 104% (inactive).

Turning to `CC(=O)Nc1ccc2oc(=O)ccc2c1`, the growth in assay [1] is 82.3% (inactive); in assay [2], 104% (inactive); in [3], 106% (inactive); in [4], 102% (inactive); in assay [5], 106% (inactive); in assay [6], 102% (inactive). Further, the growth was 105% (inactive) in assay [7], 110% (inactive) in [8], 109% (inactive) in [9] and 116% (inactive) in assay [10].

As for `CCN(CC)CCO/N=C1\CC(c2ccc(OC)c(OC)c2)Oc2ccccc21` (stereo not given), the growth was 98.5% (inactive) in assay [1]; 87.8% (inactive) in assay [2]; 102% (inactive) in [3]; 95.4% (inactive) in assay [4]; 96.5% (inactive) in [5]; 96.5% (inactive) in [6]. The growth was 88.8% (inactive) in assay [7], 111% (inactive) in assay [8], 90.3% (inactive) in [9] and 89.6% (inactive) in assay [10].
